Source: PubChem BioAssay (NCI)
The panel holds about 83,000 compounds, 20% with a hit somewhere; the sample as a whole holds those more often.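 Interpretation: 100, growth as untreated; towards 0, rising growth inhibition; 0, no net growth; 0 to -100, cell death. Compounds scoring below 10 were considered active.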 A number with no mark means an inactive call. The source made the active and inactive calls.

Tests used:
Test in all cases: NCI-60 one-dose screen, 48 h (100 = growth as untreated, 0 = no growth, -100 = all killed)
Conditions in all cases: 10 µM unless noted
NCI-H23 lung = test system: NCI-H23 lung
NCI-H226 lung = test system: NCI-H226 lung
NCI-H322M lung = test system: NCI-H322M lung
HOP-62 NSCLC = test system: HOP-62 NSCLC
HOP-92 NSCLC = test system: HOP-92 NSCLC
NCI-H522 lung = test system: NCI-H522 lung
A549/ATCC NSCLC = test system: A549/ATCC NSCLC
786-0 renal = test system: 786-0 renal
COLO 205 colon = test system: COLO 205 colon

SMILES	growth (NCI-H23 lung)	growth (NCI-H226 lung)	growth (NCI-H322M lung)	growth (HOP-62 NSCLC)	growth (HOP-92 NSCLC)	growth (NCI-H522 lung)	growth (A549/ATCC NSCLC)	growth (786-0 renal)	growth (COLO 205 colon)
CSc1ccc(/C(=N/N=C(N)N)c2ccc(Cl)cc2)cc1	12.6%	27%	30.1%	6.91% (active)	-4.16% (active)	-41.9% (active)	4.66% (active)	4.8% (active)	-89.4% (active)
CCCCN1C(=O)/C(=c2\sc3n(c2=O)C2C(NN=3)N(CC)C(=O)N2CC)c2cccc(C)c21 (stereo not drawn)	49.7%	36.6%	52.7%	46.8%	71.1%	39.4%	57.1%	63.3%	24.6%
CN1CCN(c2ccc(Nc3nc(NCCCNS(=O)(=O)c4ccccc4)c4sccc4n3)cc2)CC1	90.6%	111%	80.3%	105%	59.2%	44.8%	62%	7.25% (active)	49.2%
O=C(/C=C/c1cccc(F)c1)c1cccc(OCCCOc2cccc(C(=O)/C=C/c3cccc(F)c3)c2)c1	49.2%	77%	101%	132%	115%	83.2%	69.8%	51%	82.2%
CC1=C(SCC(=O)OCCCCCC(C)C)C(=O)c2ccccc2C1=O	89%	93.8%	100%	106%	85%	68.4%	105%	99.9%	125%
COC(=O)[C@@H](Cc1c[nH]c2ccccc12)NC(=O)CCCCOc1cc(O)c2c(=O)cc(-c3ccccc3)oc2c1	35.2%	88.8%	95.8%	96.2%	60.6%	86.7%	86.7%	97%	90.4%
CC(=O)OCCCCN1C=C/C(=C\C(=O)n2ccc3ccccc32)c2ccccc21	96.2%	88.5%	98.7%	108%	97.6%	99.1%	113%	107%	108%
CC(Nc1ncnc2ccc(-c3cnc4cnccn34)cc12)c1ccccc1 (stereo not drawn)	54.8%	46.9%	26.4%	68.8%	27.1%	–	37.6%	47.9%	81%
O=C1/C(=C/c2cc(F)cc(F)c2)Cc2cc3c(cc21)OCO3	62.3%	52.2%	41.5%	58%	63.4%	1.49% (active)	59.8%	61%	-15.2% (active)
CC[C@]12CC(C(=O)OC)=C3Nc4ccccc4[C@@]34CCN(C14)[C@@H]1c3cc4c(cc3O[C@@H]1[C@H]2O)NC1=C(C(=O)OC)C[C@@]2(CC)C3N(CC[C@@]143)C[C@H]1O[C@H]12 (stereo partly drawn)	10.2%	18.9%	28.8%	29%	-2.19% (active)	1.97% (active)	21.9%	23.2%	-1.32% (active)
O=S(=O)(NCCCNc1nccc(-c2[nH]c(-c3ccccc3)nc2-c2ccc(F)c(O)c2)n1)c1cccc2ccccc12	64.9%	68%	98.2%	76.8%	32.6%	64%	52.4%	59.8%	111%
CC[C@]12C=CCN3CC[C@@]4(c5ccc(OC)cc5N(C)[C@H]4[C@@](O)(C(=O)OC)[C@@H]1OC(=O)CCN1CCc4ccccc4C1)[C@@H]32	81.9%	98.9%	96.1%	87.5%	40.1%	101%	87.8%	92.7%	74.3%
Cc1ccc(C(=O)Nc2ccc(CNCCN3CCNCC3)c(C(F)(F)F)c2)cc1C#Cc1cnc2cccnn12	4.87% (active)	97.1%	55.3%	-48.8% (active)	-28.2% (active)	-33.9% (active)	16%	-70.2% (active)	-53.2% (active)
O=C(CCCCCC/C=C\c1csc(Br)n1)NO	95.2%	96.8%	100%	88.9%	102%	65.6%	91.9%	104%	95%
CN1CCN(Cc2ccc(NC(=O)c3cncc(C#Cc4cnc5ccc(OCCCS(C)(=O)=O)nn45)c3)cc2C(F)(F)F)CC1	-50.9% (active)	-60.1% (active)	-16.6% (active)	-47.7% (active)	-27.3% (active)	–	-9.65% (active)	-16% (active)	-66.9% (active)
N#Cc1nc(-c2ccc(Cl)cc2)oc1N1CCC(S(=O)(=O)N2CCOCC2)CC1	96.5%	94.6%	92.2%	94.6%	100%	87.2%	99.9%	93.5%	116%
CC1(C)C=Cc2cc(/C(N)=N/C(N)=N/c3nc4ccccc4s3)ccc2O1	58.3%	5.64% (active)	93.8%	5.82% (active)	94.2%	91.2%	67%	113%	102%
CSc1ccc(/C(=N/N=C(N)N)c2ccc(F)cc2)cc1	-36.7% (active)	0.244% (active)	67.5%	36.1%	33.4%	8.51% (active)	16.4%	17.7%	-42.2% (active)
Cc1c(C(=O)/C=C/c2ccc(Cl)cc2)nnn1-c1ccc2oc(=O)ccc2c1	92.9%	85.4%	98.5%	107%	79.4%	–	103%	101%	108%
O=[N+]([O-])c1ccc(NC(=S)NNC(=S)Nc2ccc(F)cc2)cc1	89.6%	94.2%	76.9%	97%	72.9%	70.1%	88.2%	97.3%	115%
C#CCn1cc(/C=N/Nc2nc(-c3ccc(Br)cc3)cs2)c2ccccc21	86.7%	94.7%	93.6%	97.5%	88.9%	88.9%	97%	105%	115%
O=C(COc1ccc(/C=C2\C(=O)Nc3ccc(Cl)cc32)cc1)Nc1ccc(Cl)cc1	59.7%	74%	74.3%	63.2%	93.5%	45.3%	57%	68.3%	90.5%
CC(C)(C)OC(=O)Nc1ccc(-c2cccc(Oc3ccc4nnc(Cl)n4n3)c2)cc1	69.7%	66.4%	101%	104%	42.3%	64.9%	85.6%	81.9%	88.5%
COc1cc(OC)cc(-c2cc(-c3c[nH]c4ccccc34)nc(-c3c[nH]c4ccccc34)c2C#N)c1	104%	87.3%	105%	96.3%	95%	92.1%	98.5%	105%	110%
O=C1C(SCc2ccccc2)=C(Cl)CN1c1ccc(Cl)cc1	80.5%	99%	98.2%	109%	104%	-59.6% (active)	101%	103%	119%
O=C1C(N2CCN(c3ccccc3)CC2)=C(Cl)C(=O)c2ncccc21	46.3%	91.3%	95.2%	63.9%	128%	-16.2% (active)	91.5%	105%	65.2%
CN1CCN(c2ccc(Nc3nc(NCCCNS(=O)(=O)c4cccc5ccccc45)c4sccc4n3)cc2)CC1	30.4%	86%	11.4%	25.6%	-43.6% (active)	-81.1% (active)	-9.22% (active)	-82.1% (active)	-74.1% (active)
CCCCCCNC(=O)Oc1ccc(/C(=C(/C)c2ccc(Cl)cc2)c2ccc(OCCN3CCCCCC3)cc2)cc1	52.2%	83.2%	96.8%	76.8%	83.6%	92.3%	74.3%	63.7%	45.7%
CCOC(=O)c1cccnc1Nc1ccc(NC(=O)Nc2ccc(Cl)c(C(F)(F)F)c2)cc1	10.1%	52.4%	68.9%	54.1%	-8.46% (active)	21%	42.8%	68%	31.7%
